Reference: PubChem BioAssay AID2267 (National Center for Advancing Translational Sciences (NCATS), 2010)
The list shows a part of the results. Results filed as inconclusive are left out. Activity calls are given as the source filed them. The call rests on the fitted dose curve; in most records, active means well fitted inhibition curve with a large enough effect; inconclusive means small, poorly fitted or top-dose-only effect, or effect the other way; inactive means flat fitted curve, though single readings scatter.

Each compound was assayed against Pyruvate kinase PKM (Homo sapiens) (UniProt P14618) (assay: Secondary assay for Inhibitors of Human Pyruvate Kinase M2 isoform). Conditions: purified hPK-M2, LDH-coupled NADH fluorescence kinetic.
Excerpt: NIH Chemical Genomics Center [NCGC] Matthew G. Vander Heiden, M.D., Ph.D. [Harvard Medical School, 77 Avenue Louis Pasteur, Boston, MA 02115] MLPCN Grant: 1 R03 MH085679-01 NCGC Assay Overview: Human pyruvate kinase muscle 2 (hPK-M2)enzyme was supplied as a highly purified (>95% pure) preparation from Harvard Medical School and a secondary assay was used to evaluate compounds. This assay couples the formation of pyruvate from hPK-M2 using lactate dehydrogenase (LDH) and NADH. The depletion of NADH is followed in a fluorescent-based kinetic assay that follows the formation of pyruvate to lactate, as catalyzed LDH (described by Hannaert et al., 2002)1 Pyruvate kinase substrates, PEP and ADP, were present in the assay at 0.1 mM and 4 mM respectively. In this kinetic assay initial rates were determined by following the fluorescence of NADH depletion.
NCGC Assay Protocol Summary: Three uL of substrate mix (final concentration, 50 mM Tris-Cl pH 8.0, 200 mM KCl, 15 mM MgCl2, 0.1 mM PEP, 4.0 mM ADP, and 0.2 mM NADH) was dispensed into black-solid 1536 well plates. 23 nL of compounds were delivered by a pin tool and 1 uL of enzyme mix (final concentrations, 10 nM hPK-M2 and 1 uM of LDH) was added. Plates were immediately placed in ViewLux (Perkin Elmer) and NADH fluorescence was determined at 30 second exposure intervals for between 3 and 6 minutes. Data were normalized to the basal signal.

Sequence of Pyruvate kinase PKM (Homo sapiens) (P14618 whole entry, looked up, canonical isoform): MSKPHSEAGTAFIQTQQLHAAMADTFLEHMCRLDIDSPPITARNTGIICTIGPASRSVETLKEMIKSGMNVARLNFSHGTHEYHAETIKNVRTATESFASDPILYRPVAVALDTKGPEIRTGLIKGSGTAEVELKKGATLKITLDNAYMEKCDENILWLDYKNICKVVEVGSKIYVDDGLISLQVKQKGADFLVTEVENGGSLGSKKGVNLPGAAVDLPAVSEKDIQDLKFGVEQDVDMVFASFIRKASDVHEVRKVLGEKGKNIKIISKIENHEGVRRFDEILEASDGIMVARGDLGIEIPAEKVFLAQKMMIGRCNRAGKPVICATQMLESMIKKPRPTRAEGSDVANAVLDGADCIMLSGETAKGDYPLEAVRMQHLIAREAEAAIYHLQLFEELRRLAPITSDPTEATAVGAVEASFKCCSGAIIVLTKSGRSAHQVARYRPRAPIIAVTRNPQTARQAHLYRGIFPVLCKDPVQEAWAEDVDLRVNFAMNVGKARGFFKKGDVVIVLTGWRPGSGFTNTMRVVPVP

SMILES	Potency
Cc1ccc(-c2nc3ccccn3c2Nc2ccc(F)cc2)o1	7.3 µM (active)
